Values joined by “and” are separate entries in the source; they are usually repeats but may differ in a detail not shown here. Equal entries are not always repeated. Inconclusive results are not listed. Active and inactive are the calls of the source. How the source made its calls, unless noted: active means hit-call score of the fitted dose curve at least 0.9, where 1 is the maximum; inconclusive means response in the unintended direction; inactive means score below 0.9.
Key:
[1] = target: chicken Estrogen Receptor (ERa), ESR1 (gene 396099) (UniProt P06212); assay: ATG_chERa_XSP2: Attagene TRANS-FACTORIAL Multi-Species (XSP2) HepG2 Assay for chicken Estrogen Receptor (ERa) (AID 2283817);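 further: actives raise reporter signal above DMSO so AC50 reflects ER activation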
Chain of chicken Estrogen Receptor (ERa), ESR1 (gene 396099) (P06212 whole entry, looked up, the tested form may be a part): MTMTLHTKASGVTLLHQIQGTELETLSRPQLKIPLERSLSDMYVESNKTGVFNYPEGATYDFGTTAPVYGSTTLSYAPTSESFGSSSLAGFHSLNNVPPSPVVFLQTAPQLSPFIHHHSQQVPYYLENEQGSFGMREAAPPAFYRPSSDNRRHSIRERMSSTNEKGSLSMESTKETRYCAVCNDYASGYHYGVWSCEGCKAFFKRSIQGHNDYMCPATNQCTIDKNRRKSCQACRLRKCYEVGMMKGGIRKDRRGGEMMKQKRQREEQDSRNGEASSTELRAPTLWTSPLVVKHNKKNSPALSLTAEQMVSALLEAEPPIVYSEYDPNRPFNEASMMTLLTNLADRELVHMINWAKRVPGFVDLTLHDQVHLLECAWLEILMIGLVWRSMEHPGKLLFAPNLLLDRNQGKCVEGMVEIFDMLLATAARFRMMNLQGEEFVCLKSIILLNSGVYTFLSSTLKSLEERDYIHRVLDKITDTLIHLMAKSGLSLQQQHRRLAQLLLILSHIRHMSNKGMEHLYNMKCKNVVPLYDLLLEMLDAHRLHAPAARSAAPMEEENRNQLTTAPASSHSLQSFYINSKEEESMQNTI
Method in brief: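 Transient MRTU transfection of HepG2 → 24 h chemical dosing → TriZol RNA, oligo(dT) RT → PCR, 6-FAM primer extension, HpaI digest → CE quantitation of chicken ERa-Gal4-driven reporter mRNA. Positive direction vs DMSO.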

[2] = tested on: zebrafish Estrogen Receptor (ER2a), gene 317734; assay: ATG_zfER2a_XSP2: Attagene TRANS-FACTORIAL Multi-Species (XSP2) HepG2 Assay for zebrafish Estrogen Receptor (ER2a) (AID 2283818);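 further: hits raise reporter mRNA so AC50 reflects activation of zebrafish ER2a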
Method in brief: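 HepG2 cells transiently transfected with GAL4-UAS reporter units and chimeric zebrafish ER2a-Gal4, exposed 24 h; medium contains 3 nM 6-alpha-fluorotestosterone and 1.5 nM norgestrel. Reporter mRNA quantified by RT-PCR, HpaI digestion, capillary electrophoresis; gain versus DMSO.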

[3] = tested on: frog Estrogen Receptor (ER), gene 398734; assay: ATG_frER1_XSP2: Attagene TRANS-FACTORIAL Multi-Species (XSP2) HepG2 Assay for frog Estrogen Receptor (ER) (AID 2283821);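 further: hits raise reporter mRNA above DMSO baseline so potency means agonist or activator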
Method in brief: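 Steps: transfect HepG2 with multiple reporter transcription units; treat with chemical for 24 h; isolate RNA, reverse-transcribe, PCR-amplify, label with 6-FAM, digest with HpaI; resolve fragments by capillary electrophoresis. Signal is scored against DMSO.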

[4] = tested on: zebrafish Estrogen Receptor (ER2b), gene 317733; assay: ATG_zfER2b_XSP2: Attagene TRANS-FACTORIAL Multi-Species (XSP2) HepG2 Assay for zebrafish Estrogen Receptor (ER2b) (AID 2283823);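 further: fitted upward as reporter gain over DMSO so potency reflects activation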
Method in brief: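 Transfect HepG2 with GAL4-UAS reporter constructs; dose chemicals, 24 h; isolate RNA, RT-PCR, FAM-label, HpaI digest; capillary electrophoresis. Gain-of-signal vs DMSO.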

[5] = tested on: frog Estrogen Receptor (ER2), gene 100174814; assay: ATG_frER2_XSP2: Attagene TRANS-FACTORIAL Multi-Species (XSP2) HepG2 Assay for frog Estrogen Receptor (ER2) (AID 2283828)
Method in brief: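 Multiplexed transactivation in HepG2: frog estrogen receptor fused to Gal4 drives a UAS reporter. Signal is reporter mRNA after 24 h treatment.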

[6] = target: Peroxisome proliferator-activated receptor gamma (Homo sapiens) (UniProt P37231); assay: ATG_hPPARg_XSP2: Attagene TRANS-FACTORIAL Multi-Species (XSP2) HepG2 Assay for human Peroxisome Proliferator-activated Receptor gamma (PPARg) (AID 2283829);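 further: actives raise reporter mRNA above DMSO so AC50 reflects PPARg activation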
Chain of Peroxisome proliferator-activated receptor gamma (Homo sapiens) (P37231 whole entry, looked up, the tested form may be a part): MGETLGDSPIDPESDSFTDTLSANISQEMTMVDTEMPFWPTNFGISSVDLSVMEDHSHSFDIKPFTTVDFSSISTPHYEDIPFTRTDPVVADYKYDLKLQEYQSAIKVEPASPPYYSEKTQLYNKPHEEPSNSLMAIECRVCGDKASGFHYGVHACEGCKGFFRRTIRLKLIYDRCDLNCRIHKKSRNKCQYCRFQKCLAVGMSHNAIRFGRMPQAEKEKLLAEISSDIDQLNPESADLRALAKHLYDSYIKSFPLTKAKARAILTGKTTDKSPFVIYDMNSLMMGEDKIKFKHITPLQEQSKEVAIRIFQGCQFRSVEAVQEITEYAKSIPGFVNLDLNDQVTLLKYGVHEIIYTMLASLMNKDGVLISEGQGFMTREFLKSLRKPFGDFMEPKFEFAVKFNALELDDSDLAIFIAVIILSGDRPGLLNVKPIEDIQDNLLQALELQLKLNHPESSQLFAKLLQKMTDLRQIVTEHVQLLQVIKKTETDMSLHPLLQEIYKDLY
Method in brief: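 Transient MRTU transfection, HepG2; TRANS format (exogenous NR-Gal4 chimeras). 24 h chemical exposure with 3 nM 6-alpha-fluorotestosterone and 1.5 nM norgestrel present. Readout: reporter mRNA via RT-PCR/CE fluorescence, up-direction vs DMSO.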

[7] = target: Nuclear receptor subfamily 1 group I member 2 (Mus musculus) (UniProt O54915); assay: ATG_mPXR_XSP2: Attagene TRANS-FACTORIAL Multi-Species (XSP1) HepG2 Assay for mouse Pregnane X Receptor (PXR) (AID 2283831)
Chain of Nuclear receptor subfamily 1 group I member 2 (Mus musculus) (O54915 whole entry, looked up, the tested form may be a part): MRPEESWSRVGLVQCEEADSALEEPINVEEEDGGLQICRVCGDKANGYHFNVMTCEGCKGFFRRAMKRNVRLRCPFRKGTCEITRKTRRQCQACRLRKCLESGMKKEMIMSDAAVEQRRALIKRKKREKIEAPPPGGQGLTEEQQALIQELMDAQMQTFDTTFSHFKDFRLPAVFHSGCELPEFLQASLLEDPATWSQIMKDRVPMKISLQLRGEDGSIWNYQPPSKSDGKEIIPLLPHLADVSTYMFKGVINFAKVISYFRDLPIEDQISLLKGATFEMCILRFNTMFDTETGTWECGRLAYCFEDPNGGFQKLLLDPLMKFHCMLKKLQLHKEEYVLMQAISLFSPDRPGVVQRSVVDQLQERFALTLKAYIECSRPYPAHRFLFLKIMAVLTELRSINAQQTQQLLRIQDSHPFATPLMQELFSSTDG
Method in brief: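 Transient HepG2 transfection, multiplexed GAL4-UAS reporters, NR-GAL4 chimeras. 24 h compound exposure. Readout: reporter mRNA, RT-PCR, fluorescent capillary electrophoresis; positive direction vs DMSO baseline.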

[8] = tested on: zebrafish Peroxisome Proliferator-activated Receptor gamma (PPARg), gene 557037; assay: ATG_zfPPARg_XSP2: Attagene TRANS-FACTORIAL Multi-Species (XSP2) HepG2 Assay for zebrafish Peroxisome Proliferator-activated Receptor gamma (PPARg) (AID 2283833);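 further: actives increase reporter signal over DMSO so AC50 reflects activation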
Method in brief: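 Transfect HepG2 with multiplexed GAL4-UAS reporter constructs; dose chemical 24 h; isolate RNA, reverse-transcribe, PCR-amplify, label and digest reporter products; resolve by capillary electrophoresis. Activity taken as increase over DMSO.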

[9] = tested on: turtle Thyroid Hormone Receptor, alpha (TRa), gene 101949057; assay: ATG_trTRa_XSP2: Attagene TRANS-FACTORIAL Multi-Species (XSP1) HepG2 Assay for turtle Thyroid Hormone Receptor, alpha (TRa) (AID 2283834);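 further: hits raise reporter mRNA over the DMSO baseline so AC50 marks activators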
Method in brief: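 Readout: reporter mRNA induction, fluorescence after RT-PCR, HpaI digestion and capillary electrophoresis. Transiently transfected HepG2, exogenous NR-Gal4 chimera driving GAL4-UAS reporter, 24 h compound exposure. Activity fitted upward relative to DMSO baseline.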

[10] = ATG_M_61_XSP2: Attagene TRANS-FACTORIAL Multi-Species (XSP2) HepG2 Assay for M61 Transcription Factor (Internal Marker) (AID 2283835; active means hit-call score of the fitted dose curve at least 0.9, where 1 is the maximum; inactive means score below 0.9;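 further: reporter mRNA of an internal background marker read by RT-PCR and capillary electrophoresis; active means a rise in signal above the DMSO baseline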)
Method in brief: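 First, HepG2 cells are transfected with reporter units under GAL4-UAS control. Next, chemicals are applied for 24 h. Then total RNA is reverse-transcribed, amplified, fluorescently labelled and sized by capillary electrophoresis, with gain of signal scored against DMSO.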

[11] = target: zebrafish Thyroid Hormone Receptor beta (TRb), thrb (gene 30607) (UniProt Q9PVE4); assay: ATG_zfTRb_XSP2: Attagene TRANS-FACTORIAL Multi-Species (XSP1) HepG2 Assay for zebrafish Thyroid Hormone Receptor beta (TRb) (AID 2283836)
Chain of zebrafish Thyroid Hormone Receptor beta (TRb), thrb (gene 30607) (Q9PVE4 whole entry, looked up, the tested form may be a part): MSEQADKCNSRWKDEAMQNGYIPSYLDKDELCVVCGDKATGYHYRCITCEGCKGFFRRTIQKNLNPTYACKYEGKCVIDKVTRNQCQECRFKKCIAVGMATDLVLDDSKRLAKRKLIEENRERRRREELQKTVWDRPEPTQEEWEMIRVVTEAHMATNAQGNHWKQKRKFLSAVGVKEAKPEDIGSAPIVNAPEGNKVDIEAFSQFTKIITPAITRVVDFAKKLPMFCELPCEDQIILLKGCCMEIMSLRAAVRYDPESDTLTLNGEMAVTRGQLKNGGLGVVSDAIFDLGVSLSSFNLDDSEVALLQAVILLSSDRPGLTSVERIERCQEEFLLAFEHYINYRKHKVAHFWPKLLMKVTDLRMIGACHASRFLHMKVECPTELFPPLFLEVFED
Method in brief: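 Fluorescence of labelled reporter cDNA fragments, separated by capillary electrophoresis, gives mRNA induction from exogenous NR-Gal4 chimeras in transiently transfected HepG2 cells after 24 h dosing; 3 nM 6-alpha-fluorotestosterone and 1.5 nM norgestrel included in the run.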

[12] = ATG_XTT_Cytotoxicity_XSP2: Cytotoxicity Assessment in the Attagene TRANS-FACTORIAL Multi-Species (XSP2) HepG2 Assay (AID 2283837)
Method in brief: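 HepG2 cells, transiently transfected with multiple reporter constructs, exposed to chemical for 24 h. Cell number assessed with XTT fluorescence read-out; loss of signal fitted relative to DMSO.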

[13] = target: human Thyroid hormone Receptor alpha (TRa), THRA (gene 7067) (UniProt P10827); assay: ATG_hTRa_XSP2: Attagene TRANS-FACTORIAL Multi-Species (XSP2) HepG2 Assay for human Thyroid hormone Receptor alpha (TRa) (AID 2283838)
Chain of human Thyroid hormone Receptor alpha (TRa), THRA (gene 7067) (P10827 whole entry, looked up, the tested form may be a part): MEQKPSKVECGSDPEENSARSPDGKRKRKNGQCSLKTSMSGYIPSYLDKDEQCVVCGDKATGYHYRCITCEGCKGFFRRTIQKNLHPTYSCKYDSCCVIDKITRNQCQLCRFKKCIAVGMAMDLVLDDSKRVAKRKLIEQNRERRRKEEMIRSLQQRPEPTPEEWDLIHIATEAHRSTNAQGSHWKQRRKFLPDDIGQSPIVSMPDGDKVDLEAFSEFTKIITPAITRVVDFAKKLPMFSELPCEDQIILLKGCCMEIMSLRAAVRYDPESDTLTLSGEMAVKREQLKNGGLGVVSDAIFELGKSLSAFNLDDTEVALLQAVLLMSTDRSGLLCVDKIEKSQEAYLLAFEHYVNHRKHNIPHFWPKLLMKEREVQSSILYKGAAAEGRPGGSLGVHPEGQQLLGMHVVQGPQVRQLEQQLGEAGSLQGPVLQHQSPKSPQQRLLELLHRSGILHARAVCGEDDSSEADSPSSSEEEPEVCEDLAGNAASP
Method in brief: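 HepG2 cells transiently transfected with multiplexed GAL4-UAS reporter units and exogenous NR-GAL4 chimeras; 24 h chemical exposure with 3 nM 6-alpha-fluorotestosterone and 1.5 nM norgestrel present. Reporter mRNA measured by RT-PCR, FAM labelling, HpaI digestion, capillary electrophoresis; gain-of-signal versus DMSO.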

[14] = target: frog Thyroid hormone Receptor alpha (TRa), thra-a (gene 397942) (UniProt P15204); assay: ATG_frTRa_XSP2: Attagene TRANS-FACTORIAL Multi-Species (XSP2) HepG2 Assay for frog Thyroid hormone Receptor alpha (TRa) (AID 2283839)
Chain of frog Thyroid hormone Receptor alpha (TRa), thra-a (gene 397942) (P15204 whole entry, looked up, the tested form may be a part): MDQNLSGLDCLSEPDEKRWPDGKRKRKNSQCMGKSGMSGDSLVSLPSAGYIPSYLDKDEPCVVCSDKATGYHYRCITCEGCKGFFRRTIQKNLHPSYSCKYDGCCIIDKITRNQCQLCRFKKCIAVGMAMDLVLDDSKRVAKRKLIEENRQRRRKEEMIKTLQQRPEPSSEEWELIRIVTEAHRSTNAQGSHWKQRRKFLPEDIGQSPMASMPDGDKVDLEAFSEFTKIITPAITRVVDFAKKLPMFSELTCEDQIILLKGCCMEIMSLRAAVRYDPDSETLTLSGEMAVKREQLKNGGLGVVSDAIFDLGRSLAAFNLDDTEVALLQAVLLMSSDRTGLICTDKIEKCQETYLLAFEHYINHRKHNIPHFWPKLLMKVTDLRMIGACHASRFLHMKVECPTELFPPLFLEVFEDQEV
Method in brief: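 Read-out: fluorescent reporter-transcript fragments resolved by capillary electrophoresis after RT-PCR and HpaI cut. Human HepG2 liver cells carry a transfected frog TRα-Gal4 chimera driving a UAS reporter; 24 h exposure, DMSO baseline, positive-direction fit.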

[15] = target: human Thyroid hormone Receptor beta (TRb), THRB (gene 7068) (UniProt P10828); assay: ATG_hTRb_XSP2: Attagene TRANS-FACTORIAL Multi-Species (XSP2) HepG2 Assay for human Thyroid hormone Receptor beta (TRb) (AID 2283840);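 further: actives raise reporter mRNA so potency reflects agonist-like gain of signal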
Chain of human Thyroid hormone Receptor beta (TRb), THRB (gene 7068) (P10828 whole entry, looked up, the tested form may be a part): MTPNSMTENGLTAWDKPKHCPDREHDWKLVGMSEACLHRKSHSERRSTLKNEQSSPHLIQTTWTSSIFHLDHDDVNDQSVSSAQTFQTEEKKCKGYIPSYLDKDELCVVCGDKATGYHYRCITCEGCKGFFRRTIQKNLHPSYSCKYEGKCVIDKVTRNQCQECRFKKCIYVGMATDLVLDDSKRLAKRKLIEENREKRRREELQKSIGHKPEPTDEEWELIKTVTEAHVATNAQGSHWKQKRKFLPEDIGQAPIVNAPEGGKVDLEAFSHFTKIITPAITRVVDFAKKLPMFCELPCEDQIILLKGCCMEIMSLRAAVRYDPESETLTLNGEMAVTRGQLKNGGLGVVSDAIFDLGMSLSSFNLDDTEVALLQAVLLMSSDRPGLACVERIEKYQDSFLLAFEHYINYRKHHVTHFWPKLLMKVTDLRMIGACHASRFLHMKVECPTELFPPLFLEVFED
Method in brief: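 Read-out: reporter mRNA induction (RT-PCR, 6-FAM labeling, capillary electrophoresis), gain-of-signal relative to DMSO baseline. Transiently transfected HepG2 TRANS multiplex (NR-Gal4 chimeras, GAL4-UAS reporters), 24 h chemical exposure; medium contained 3 nM 6-alpha-fluorotestosterone plus 1.5 nM norgestrel.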

[16] = CCTE_Padilla_ZF_144hpf_TERATOSCORE: (Legacy) CCTE's 144 Hour Post-fertilization zebrafish Assay Teratoscore, Padilla Lab (AID 2283679; active means hit-call score of the fitted dose curve at least 0.9, where 1 is the maximum; inactive means score below 0.9;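 further: zebrafish embryos with chorions exposed by immersion from 6-8 hpf to 5 dpf with daily renewal; teratogenicity score from eye scoring of death hatching and malformations at 144 hpf; higher score means more developmental defects relative to DMSO baseline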)
Method in brief: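 Larvae scored by eye at 144 hpf for death, hatching and malformations after a day in clean Hanks'. Before that, daily-renewed exposure at 80 uM (0.4% DMSO, 26C) from roughly 6-8 hpf through 5 dpf, 4 embryos per chemical.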

THRA (gene 7067) = THRA (gene 7067) (UniProt P10827); assay: TOX21_TRA_COA_Antagonist_Followup_ratio: Tox21 Thyroid Hormone Receptor alpha Antagonism through Coactivator Recruitment Follow-Up Assay, Ratio (AID 2283953)
Chain of THRA (gene 7067) (P10827 whole entry, looked up, the tested form may be a part): as the sequence (P10827 whole entry, looked up, the tested form may be a part) above
Method in brief: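 This follow-up to the GH3 luciferase screen checks specificity in a cell-free format. It measures SRC-2 coactivator peptide binding to TRα LBD by TR-FRET and scores loss of ratio signal relative to DMSO.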

THRB (gene 7068) [17] = target: THRB (gene 7068) (UniProt P10828); assay: TOX21_TRB_BLA_Antagonist_Followup_ratio: Tox21 Thyroid Hormone Receptor beta Antagonism Beta-lactamase (BLA) Follow-Up Assay, Ratio (AID 2283958)
Chain of THRB (gene 7068) (P10828 whole entry, looked up, the tested form may be a part): as the sequence (P10828 whole entry, looked up, the tested form may be a part) above
Method in brief: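 In this antagonist-mode follow-up, a stably integrated GAL4-TRβ LBD fusion drives a UAS-beta-lactamase reporter in HEK293T cells. Loss of ratio signal relative to DMSO after 18 h treatment indicates activity; parallel CellTiter-Glo flags cytotoxicity.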

[18] = TOX21_TRB_BLA_Antagonist_Followup_viability: Viability Assessment in the Tox21 Thyroid Hormone Receptor beta Antagonism Beta-lactamase (BLA) Follow-Up Assay (AID 2283961)
Method in brief: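 Viability read as CellTiter-Glo ATP luminescence (loss of signal = cytotoxicity) in the same plates as the TRβ-bla readout. TRβ-LBD/GAL4 UAS-bla HEK293T cells were exposed to compounds, 11 concentrations in triplicate, for 18 h at 37C/5% CO2.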

THRB (gene 7068) [19] = target: THRB (gene 7068) (UniProt P10828); assay: TOX21_TRB_COA_Antagonist_Followup_ratio: Tox21 Thyroid Hormone Receptor beta Antagonism through Coactivator Recruitment Follow-Up Assay, Ratio (AID 2283967)
Method in brief: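 Test compound was incubated with 5.0 nM GST-TRβ LBD in 0.10% BSA. Then 200 nM fluorescein-SRC-2 peptide and 2 nM terbium anti-GST antibody were added. TR-FRET (520:495 nm) was measured and normalized to DMSO and T3 controls.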

Compound | AC50 [1] | AC50 [2] | AC50 [3] | AC50 [4] | AC50 [5] | AC50 [6] | outcome [7] | outcome [8] | outcome [9] | outcome [10] | outcome [11] | outcome [12] | outcome [13] | outcome [14] | outcome [15] | AC50 [16] | outcome (THRA (gene 7067)) | outcome (THRB (gene 7068) [17]) | outcome [18] | outcome (THRB (gene 7068) [19])
Cc1cc(O)cc(C)c1Cl | 24.2 µM (active) and 31.7 µM (active) | 100 µM (active) and 23.8 µM (active) | 66.8 µM (active) and 26.3 µM (active) | 68.1 µM (active) and 34.5 µM (active) | 29.3 µM (active) and 19.5 µM (active) | 48.2 µM (active) and 63.3 µM (active) | inactive | inactive | inactive | inactive | inactive | inactive | inactive | inactive | inactive |  |  |  |  | 
CC(C)n1c(/C=C/[C@@H](O)C[C@@H](O)CC(=O)O)c(-c2ccc(F)cc2)c2ccccc21 |  |  |  |  |  |  |  |  |  |  |  |  |  |  |  | 447 nM (active) and 111 nM (active) | inactive | inactive | inactive | inactive

— PubChem BioAssay (EPA / NIEHS)
